Drawing on PubChem BioAssay AID1240 (Sanford-Burnham Center for Chemical Genomics, 2008), this text covers displacement for 103 compounds.

Each structure is given as a SMILES string. Screen size: about 50,000 compounds; about 800 (1.6%) showed an effect of 50% or more. The full list was thinned out, with strong results kept by preference.

Chain of Bcl-2-like protein 10 (Homo sapiens) (Q9HD36 whole entry, looked up): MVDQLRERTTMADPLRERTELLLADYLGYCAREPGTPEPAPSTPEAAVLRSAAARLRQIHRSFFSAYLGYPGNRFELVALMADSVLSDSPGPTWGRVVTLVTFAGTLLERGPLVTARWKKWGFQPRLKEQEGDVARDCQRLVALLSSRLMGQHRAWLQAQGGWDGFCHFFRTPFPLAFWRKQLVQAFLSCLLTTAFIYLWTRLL

This assay has as its target Bcl-2-like protein 10 (Homo sapiens) (UniProt Q9HD36). Briefly: Phenotype converters, Bcl-B/TR3 peptide binding displacement, primary biochemical FP (AID 1240).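 Also: 0% = Bcl-B with tracer peptide and DMSO and 100% = tracer peptide lacking Bcl-B.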 The conditions noted are these: GST-Bcl-B / FITC-TR3 peptide fluorescence polarization; stronger effect = higher value; compound at 3.75 mg/L.
For the compound `Cc1ccc(-c2nc(N/N=C/c3ccccc3O)c3ccccc3n2)cc1`, the displacement was found to be 76.2%.
Then `COc1ccc(C2=N/C(=C/c3ccccc3OC)C(=O)N2c2ccccc2)cc1`, with 6.4%; and `O=C(CSc1nnc(-c2ccco2)n1-c1ccccc1)CSc1nnc(-c2ccco2)n1-c1ccccc1`, with 15.9%.
For `O=C(CC1S/C(=N\N=C\c2cccs2)NC1=O)Nc1ccc(Cl)c(Cl)c1` (stereo not drawn) the value was 7.8%; for `Cc1ccc(S(=O)(=O)Oc2cccc(/C=c3/sc4nc5ccccc5n4c3=O)c2)cc1`, -0.5%.
For `COc1ccc(Br)cc1/C=C/C(=O)Nc1cccc(-c2nc3ncccc3o2)c1C` the value was 95.3%.
Take `CCSc1sc(CC)cc1C(=O)O`: the displacement was determined as 15.4%.
Then `O=C1C(=Cc2ccc(OCc3ccc(F)cc3)c(Br)c2)C(=O)c2ccccc21`, with 19.1%; and `Clc1ccc(Nc2nc(-c3ccncc3)nc3ccccc23)cc1`, with 109%; and `O=C1/C(=C/c2ccccc2[N+](=O)[O-])SC(=S)N1Cc1ccco1`, with 16.5%.
As to `O=C(/C=C/c1cccc(C(F)(F)F)c1)Nc1cccc([N+](=O)[O-])c1`, the displacement is 20.4%.
For `CSc1nnc2c(n1)OC(c1ccc(OCc3ccccc3)cc1)Nc1ccccc1-2` (stereo not drawn) the value was 7.4%; for `O=C1NC(=O)/C(=C\c2ccc(O)cc2)S1`, 1.8%.
For `CCOC(=O)c1c(NC(=O)COc2ccccc2C)sc(C(=O)Nc2ccccc2F)c1C` the value was -0.6%; for `Nc1ncc(-c2ccc([N+](=O)[O-])cc2)cn1`, -4.1%; for `COc1cc(OC)cc(C(=O)Nc2cccc(-c3nc4ncccc4o3)c2C)c1`, 5.6%.
Then `Cc1ccc(/C=C2\SC(=S)N(c3ccc(F)cc3)C2=O)o1`, with 101%; and `CSc1nc2sc3c(c2c(=O)n1Cc1ccccc1)CCN(C)C3`, with -6.8%; and `O=C(Nc1ccccc1Cl)c1ccc2ccccc2n1`, with 1%.
As for `CCCC(=O)NC(c1ccco1)c1c(O)ccc2ccccc12` (stereo not drawn), the displacement is 6.6%.
Regarding `Cc1cc(N2C(=O)NC(=O)/C(=C\c3ccc(N(C)C)o3)C2=O)ccc1Br`, the displacement was 153%.
For `COc1ccc(-c2occ(C(=O)O)c2C(=O)O)cc1` the value was 0.2%.
Turning to `NC(=O)C1CCN(C(=O)c2ccc([N+](=O)[O-])cc2)CC1`, the displacement was found to be 4.4%.
Take `CC(=O)c1cccc(N2C(=O)C3CCCCC3C2=O)c1` (stereo not drawn): the displacement was -12.9%.
On to `COc1ccc(CN2CCN(C(=O)c3ccc(F)cc3)CC2)cc1Br`, for which the displacement worked out at 8.4%.
Consider `O=C1NC(=O)N(c2ccccc2)C(=O)/C1=C\c1ccc(-c2ccccc2Cl)o1`, for which the displacement stood at 42.6%.
Turning to `CCOc1ccc(-c2csc(/C(C#N)=C/c3ccco3)n2)cc1`, the displacement is -6%.
Regarding `Cc1ccc(-c2[nH]n3c(=O)c4c(nc3c2C)CCC4)cc1`, the displacement was found to be 60.8%.
Then `COc1ccc(N2C(=O)NC(=O)/C(=C\c3ccc(C)cc3)C2=O)cc1`, with -6%; and `COc1cc(/C=c2\sc3nc4ccccc4n3c2=O)cc(Cl)c1OCCOc1ccc(Br)cc1`, with -2.9%; and `Cc1ccc(-n2c(C)cc(C=C3C(=O)NC(=S)NC3=O)c2C)cc1C`, with 0.1%.
`O=C(COc1ccccc1[N+](=O)[O-])Nc1ccc2oc(-c3cccc4ccccc34)nc2c1`: the displacement came out at 56.9%.
Consider `CCOC(=O)c1cc2n(c1N(C(C)=O)C(C)=O)-c1ccccc1C2=O`, for which the displacement is -4.9%.
Then `O=C1/C(=C/c2cn(-c3ccccc3)nc2-c2cccs2)SC(=S)N1C1CCS(=O)(=O)C1` (stereo not drawn), with 100%.
For `CCOC(=O)C(=O)Nc1ccc(S(=O)(=O)Nc2nccc(C)n2)cc1` the value was 27.4%.
Then `CC(=O)n1cc(Nc2ccccc2C(=O)O)c2ccccc21`, with -3%; and `Cc1ccc(-c2nc3ccccc3o2)cc1NC(=O)c1ccco1`, with 3.1%; and `O=C(Nc1ccc(Cc2ccncc2)cc1)c1ccc(-c2ccc(Br)cc2)o1`, with 109%.
As for `O=C(COc1ccc(Br)cc1)Nc1ccc2nn(-c3ccc(F)cc3)nc2c1`, the displacement is 50.3%.
For `CC(/C=C/c1ccc(N(C)C)cc1)=N\N=C(/N)SC1CC(=O)N(c2ccc(F)cc2)C1=O` (stereo not drawn) the value was -8.3%; for `O=C1NC(=Nc2cccnc2)S/C1=C\c1ccc(F)cc1`, 3.5%; for `COc1cccc(N2C(=O)NC(=O)/C(=C/C=C/c3ccco3)C2=O)c1`, -47.4%.
Then `O=C1NC(=Nc2ccc(O)cc2)S/C1=C/C=C/c1ccccc1`, with -5.6%.
For `Cc1ccc(NC(=O)c2cnn(-c3ccccc3)c2NC(=O)c2ccccc2Cl)cc1C`, the displacement was 3.3%.
Then `Cc1ccc2nc(-c3ccc(C)c(NC(=O)c4ccc5ccccc5c4)c3)oc2c1`, with -11.3%.
In the case of `COc1ccccc1C/C(N)=N/OC(=O)COc1ccc2ccccc2c1`, the displacement stood at 5.6%.
Then `CCOc1ccccc1N1CCN(C(=O)C(Sc2ccccc2)c2ccccc2)CC1` (stereo not drawn), with -4.4%; and `CC(=O)Nc1ccc(S(=O)(=O)Nc2ccccc2Br)cc1`, with -2.9%; and `CC(C)(C)C1CCc2c(sc(NC(=O)c3ccccc3)c2C(N)=O)C1` (stereo not drawn), with 37%.
For `Cc1ccc(-c2nc3ccccc3o2)cc1NC(=O)c1ccc2c(c1)OCCO2` the value was 45.1%; for `CCOc1ccc(/C=C2\SC(=S)N(c3ccc(OC)cc3)C2=O)cc1OC`, 114%.
For `C=CCN1C(=O)/C(=C\c2ccc(O)cc2)C(=O)NC1=S` the value was -14.8%; for `CC(C)N1C(=O)c2cccc3c(N4CCCCC4)ccc(c23)C1=O`, 9.8%; for `O=C1OC(c2ccccc2Br)=N/C1=C\c1cccnc1`, 4.7%.
Take `COc1ccc(/C=C2\C=C(c3ccc(Cl)cc3)OC2=O)cc1[N+](=O)[O-]`: the displacement is 36.4%.
For `O=C(Nc1ccccc1[N+](=O)[O-])c1ccc2ccccc2n1` the value was 89.3%.
Then `Cc1cc(C(=O)NC2CCSC2=O)ccc1[N+](=O)[O-]` (stereo not drawn), with -2.7%; and `CC(C)(C)/C(O)=C/c1nc2cc([N+](=O)[O-])ccc2[nH]c1=O`, with 0.3%.
As for `O=C(c1cccnc1)N(Cc1ccccc1)Cc1ccccc1`, the displacement was 6%.
Then `Cc1ccc2nc(/C(C#N)=C/c3cc(Br)ccc3OCc3ccccc3)[nH]c2c1`, with -2.3%.
As for `O=C(Nc1c(C(=O)N2CCC(Cc3ccccc3)CC2)cnn1-c1ccccc1)c1ccccc1F`, the displacement turned out to be 88.9%.
Consider `CCOC(=O)c1ccc(-c2ccc(/C=C3/SC(N)=NC3=O)o2)cc1`, for which the displacement was -27.3%.
For `CC(=O)Oc1ccc2c(c1)oc(=O)c1c3cc(OC(C)=O)c(OC(C)=O)cc3oc21` the value was 12.7%.
For `COc1ccc(CC(=O)Nc2ccc(Br)c(C)c2)cc1` the value was 7.5%; for `Cc1nn(Cc2cccc(Cl)c2)c(N)c1-c1ccccc1`, -9%.
Turning to `O=C(Nc1ccccc1)C1C2/C=C\CCCCC21` (stereo not drawn), the displacement amounted to -10.2%.
Then `COc1ccc(Cl)cc1C(=O)Nc1ccc(C)cc1C`, with 10.1%; and `CCc1c(C)sc(NC(=O)c2cccs2)c1C(=O)OC`, with 3.3%.
For `O=C1C=Cc2ccccc2/C1=N/Oc1ccc2noc3c2c1C(=O)c1ccccc1-3`, the displacement is 25.9%.
For `OCCCc1nc2ccccc2n1Cc1ccccc1` the value was 2.4%.
Then `Cc1cc(N(C)/N=C/c2ccccc2Cl)nc(-c2ccccc2O)n1`, with 5.1%.
For `COc1ccccc1-n1c(SCC(=O)c2ccccc2)nc2ccccc2c1=O` the value was -4.7%; for `Cc1cc(NCCCCO)n2c(nc3ccccc32)c1C#N`, 25.9%.
In the case of `CC(C)CN1C(=O)c2ccc(C(=O)Nc3c[nH]c(=O)[nH]c3=O)cc2C1=O`, the displacement came to 7.8%.
For `Cc1ccc2nc(-c3ccc(OCC(=O)N/N=C/c4ccc([N+](=O)[O-])o4)cc3)cc(-c3ccccc3)c2c1` the value was -16.7%; for `Cc1ccc(N[C@@H]2O[C@H](CO)[C@@H](O)[C@H](O)[C@@H]2O)cc1`, 11%.
Then `C=CCN1C(=O)/C(=C\c2ccc(-c3ccccc3Cl)o2)SC1=S`, with 149%.
`COc1ccc(OC)c(/C=N/NC(=O)CSc2ncccn2)c1`: the displacement was found to be 1.1%.
Then `O=C(CC1S\C(=N/N=C/C=C/c2ccccc2)NC1=O)Nc1ccc(C(=O)O)cc1` (stereo not drawn), with 41.6%; and `COc1ccccc1-n1cnc2cc(NC(C)=O)ccc21`, with 14.7%; and `O=C(NCCN1CCOCC1)c1sc2ccccc2c1Cl`, with -3.6%.
Turning to `NS(=O)(=O)c1ccc(N/C=C/C(=O)c2ccc(Cl)c(Cl)c2)cc1`, the displacement is 4.8%.
With `CN1CCN(CCCOc2ccc(Br)cc2)CC1`, the displacement is -8.4%.
As to `NC(=O)c1c(NC(=O)c2ccco2)sc2c1CCC2`, the displacement is 4.5%.
Regarding `CCOc1cccc(C(=O)Nc2ccc(C(=O)Nc3cccc(-c4nc5ccccc5o4)c3)cc2)c1`, the displacement turned out to be 0.7%.
Then `Cc1ccc(-c2csc(-c3cc4ccccc4oc3=O)n2)cc1`, with 154%; and `Cc1ccc(C(=O)Nc2c(C(=O)N3CCC(Cc4ccccc4)CC3)cnn2-c2ccccc2)cc1`, with -8.3%; and `C=CCc1ccccc1OCCOc1ccc(/C=c2\sc3nc4ccccc4n3c2=O)cc1OCC`, with 100%.
Then `O=[N+]([O-])c1c(NC2CC2)ncnc1NC1CC1`, with 10.9%; and `COC(=O)C1=C(C)N(c2ccc(C)c(C)c2)/C(=C\c2ccc(OCC(=O)Nc3ccccc3OC)cc2)C1=O`, with 68%.
Then `CC(C)(C)NC(=O)c1ccccc1N(Cc1ccccc1)S(=O)(=O)c1ccccc1`, with -1.7%.
On to `Cc1ccc(N=C2NC(=O)/C(=C\c3ccc(C)o3)S2)cc1`, for which the displacement was -9.8%.
For `CCN(CC)c1ccc(/C=C2\SC(=S)N(CCc3ccccc3)C2=O)cc1` the value was 86%; for `CCCCNc1cc(=O)n(C)c(=O)n1C`, 6.5%; for `COc1ccc(/C=C2\SC(N)=NC2=O)cc1`, 124%.
Then `COc1ccc(-c2csc(/C(C#N)=C/c3ccc(C)o3)n2)cc1OC`, with -31.7%.
In the case of `COc1ccc(/C=C/C(=O)O)cc1S(=O)(=O)NCc1ccccc1`, the displacement was determined as 7.2%.
For `CC(=O)Nc1nonc1-c1nc2ccccc2n1Cc1ccc([N+](=O)[O-])cc1` the value was 8.1%; for `O=S1(=O)CCC(NC(=S)N/N=C/c2cccc3ccccc23)C1` (stereo not drawn), 5.1%; for `COc1ccc(C(=O)Nc2cccc(S(N)(=O)=O)c2)cc1`, -5.8%.
In the case of `O=C(Nc1ccc(Cl)c(-c2nc3ccccc3o2)c1)c1cccc(F)c1`, the displacement is -5.1%.
For the compound `O=C(CC1S/C(=N\N=C\c2cccs2)NC1=O)Nc1ccc(C(=O)O)cc1` (stereo not drawn), the displacement was found to be 121%.
Regarding `CCOC(=O)c1c(NC(=O)CC2Nc3ccccc3NC2=O)sc(C)c1C` (stereo not drawn), the displacement was found to be -9.5%.
